ELG1 DNA repair – blocks ELG1-dependent DNA repair in HEK293T cells; 2.3% of 330,000 active; Potency, µM (titrated, usually from 46.1 µM), for inactives: top-dose activity change, negative = inhibition, usual class: inhibitors; HEK293T ELG1-luciferase reporter, luminescence, 16 h; DNA damage induced by 5-fluorouridine; AID 504467; further: potency means the concentration at half of the fitted maximal effect; nearly all actives have a fitted effect of over 55% in size
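Luminescence from the luciferase reporter, measured 30 min after ONE-Glo reagent at room temperature, was the read-out. Beforehand, 2,000 cells per well were exposed for 16 hr at 37 °C to 5-fluorouridine together with compound or vehicle.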
DT40 TDP1 no CPT – qHTS for Inhibitors of human tyrosyl-DNA phosphodiesterase 1 (TDP1): qHTS in cells in absence of CPT. DT40 Tdp1-/- hTDP1 cells, no CPT, ATP luminescence, 48 h. Potency, µM (doses to about 46.2 µM), inactives show at the highest dose activity change, negative = growth inhibition, most hits filed as inhibitors. 15% of 420,000 active. AID 686978, 2013; further: potency means the concentration at half of the fitted maximal effect; nearly all actives have a fitted effect of over 55% in size
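Growth kinetics read by CellTiter-Glo luminescence after ≥48 hr at 37 °C. Cells: DT40 Tdp1-/- stably carrying human TDP1, 400 per well, compound exposure in the absence of CPT (DMSO vehicle).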
IL-1B inflam inh – blocks inflammasome-driven IL-1 beta release. activity change, % at 57.5 µM. 4.7% of 360,000 active. THP-1 LPS/ATP IL-1B secretion, AlphaLISA, 16 h; hits give low values. AID 743279; in the data active means activity change below about -50%; inconclusive means mostly about -30% to -49%
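Secreted IL-1B measured by AlphaLISA bead assay after 16 h compound exposure of THP-1 cells; compounds (final up to 57.5 uM) added 1 h before LPS (250 ng/mL) and ATP (1.25 mM) stimulation; lower signal means less secretion.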
HT1080 IDH1KD tx – kills HT-1080 cells with IDH1 knockdown. HT-1080 IDH1 knockdown viability, ATP luminescence, 48 h. Potency, µM (titrated, usually from 46.1 µM), for the others: at the highest dose activity, negative = toxicity, most hits filed as cytotoxic. 2% of 360,000 active. AID 686971;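 further: potency means the concentration at half of the fitted maximal effect; 0% = DMSO wells and -100% = cell-free medium wells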
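Viability of IDH1-knockdown HT-1080 fibrosarcoma cells was assessed by CellTiter-Glo after 48 h at 37 °C with titrated compound; concentration-effect curves were classified by fit quality and response size.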
HT1080-NT tox – kills 2HG-producing HT-1080-NT fibrosarcoma cells; HT-1080-NT fibrosarcoma viability, CellTiter-Glo ATP luminescence, 48 h; Potency, µM (titrated, usually from 46.1 µM), for the others: at the highest dose activity, negative = less viability, usual class: cytotoxic; 1.6% of 360,000 active; AID 686970;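 further: NT is the 2HG producing partner of a matched IDH1 knockdown line; potency means the concentration at half of the fitted maximal effect; 0% = DMSO-treated cells and -100% = media-only wells without cells; nearly all actives have a fitted effect of over 55% in size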
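A 48-hour cytotoxicity screen used HT-1080-NT cells plated 2 hours before compound delivery. ATP-based CellTiter-Glo luminescence measured viability, normalized to DMSO and no-cell controls.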
TDP1 cell CPT – DT40-hTDP1 cell growth loss with CPT; Potency, µM (top dose mostly 46.2 µM), inactives show at the top dose activity change, negative = growth inhibition, most hits filed as inhibitors; AID 686979; chicken DT40 Tdp1-/-;hTDP1 cells + 20 nM CPT, ATP luminescence, 48 h; 12% of 420,000 active; further: potency means the concentration at half of the fitted maximal effect; nearly all actives have a fitted effect of over 55% in size
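Cell growth measured by CellTiter-Glo luminescence after a minimum 48 h, 37 C compound exposure with 20 nM CPT in Tdp1-knockout DT40 cells stably expressing hTDP1, seeded 400/well; qHTS titration format.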
* hit, by the source's call. The list is not random: actives were taken first. Their share in the collection is about 19%. Unless noted, the call rests on the fitted dose curve; in most records, active means well fitted curve in the direction sought with a large enough effect; inconclusive means small, poorly fitted or top-dose-only effect, or another doubt; inactive means no such curve, though single readings can be large; an effect the other way counts as inactive or inconclusive. Unless noted, on the % scale 0 is the no-effect control and ±100 the full control effect.

`COC(=O)[C@@]1(Cc2ccc(OC)cc2)[C@H]2c3cc(C(=O)N4CCCC4)n(Cc4ccccc4)c3C[C@H]2CN1C(=O)c1ccccc1` gave DT40 TDP1 no CPT 16µM*, IL-1B inflam inh -66*, HT1080 IDH1KD tx inconclusive, HT1080-NT tox -21% and TDP1 cell CPT inconclusive.
For CCCOC(=O)c1c(-c2ccccc2)c(-c2ccccc2)nn(C)c1=O the results were DT40 TDP1 no CPT 15µM* and TDP1 cell CPT 21µM*.
Screening CCCC(=O)O[C@H]1C[C@@H](C)N(C(=O)c2ccccc2)c2ccc(C)cc21 returned ELG1 DNA repair 3%, DT40 TDP1 no CPT inconclusive, IL-1B inflam inh -4, HT1080 IDH1KD tx -6%, HT1080-NT tox -4% and TDP1 cell CPT -7%.
Cc1ccc(C)c(Cn2cnc3ccccc3c2=O)c1 was read as DT40 TDP1 no CPT inconclusive and TDP1 cell CPT -2%.
`Cc1onc(-c2ccccc2)c1C(=O)N(Cc1ccccc1)C(C)C` gave ELG1 DNA repair -11%, DT40 TDP1 no CPT 26µM*, IL-1B inflam inh 23, HT1080 IDH1KD tx 5%, HT1080-NT tox inconclusive and TDP1 cell CPT inconclusive.
Screening COCCCN1C(=O)C(CC(=O)NCCN2CCOCC2)CC(C(=O)N(C(C)C)C(C)C)=C1C (stereo unspecified) returned DT40 TDP1 no CPT inconclusive, IL-1B inflam inh 0, HT1080 IDH1KD tx 17%, HT1080-NT tox 8% and TDP1 cell CPT -8%.
Screening CCN(Cc1ccccc1)Cc1c(O)ccc2c(=O)c(-c3ccccc3OC)c(C(F)(F)F)oc12 returned DT40 TDP1 no CPT 26µM* and TDP1 cell CPT inconclusive.
For Cc1ccc(C2=NOC(=O)/C2=C\c2ccccc2)cc1 the results were DT40 TDP1 no CPT inconclusive, IL-1B inflam inh -12, HT1080 IDH1KD tx -2%, HT1080-NT tox 2% and TDP1 cell CPT inconclusive.
O=C(C1CCCN(S(=O)(=O)c2ccc(Br)s2)C1)N1CCN(c2ccccc2)CC1 (stereo unspecified) was read as ELG1 DNA repair 15µM*, DT40 TDP1 no CPT 13µM*, IL-1B inflam inh -16, HT1080 IDH1KD tx -20%, HT1080-NT tox -4% and TDP1 cell CPT 18µM*.
`Cc1[nH]c(C)c(S(=O)(=O)NCCc2ccc(S(N)(=O)=O)cc2)c1C(=O)N1CCCC1` gave ELG1 DNA repair inconclusive, DT40 TDP1 no CPT inconclusive, IL-1B inflam inh 0, HT1080 IDH1KD tx 8%, HT1080-NT tox inconclusive and TDP1 cell CPT inconclusive.
For COC(=O)[C@]12CCCCC=C1N(Cc1cccc3ccccc13)C(=O)[C@H](CC(=O)N1CCSCC1)C2 the results were DT40 TDP1 no CPT inconclusive, IL-1B inflam inh -12, HT1080 IDH1KD tx inconclusive, HT1080-NT tox inconclusive and TDP1 cell CPT inconclusive.
For CCCC(=O)OCc1cnc(C)c2oc(=O)c(C(=O)Nc3ccc(F)cc3C)cc12 the results were DT40 TDP1 no CPT -36% and TDP1 cell CPT inconclusive.
`CCOc1ccc2nc(NC(=O)C3CCN(S(=O)(=O)c4cnc[nH]4)CC3)sc2c1` gave ELG1 DNA repair inconclusive, DT40 TDP1 no CPT -26%, IL-1B inflam inh -7, HT1080 IDH1KD tx 1%, HT1080-NT tox -9% and TDP1 cell CPT -19%.
`CC1(C(=O)NS(=O)(=O)C2CC2)CCCN(C(=O)c2ccco2)C1` (stereo unspecified) gave DT40 TDP1 no CPT 12µM*, IL-1B inflam inh 16, HT1080 IDH1KD tx 26%, HT1080-NT tox 10% and TDP1 cell CPT inconclusive.
CC(NC(=O)c1ccco1)c1nc(-c2ccccc2Cl)no1 (stereo unspecified) was read as ELG1 DNA repair -1%, DT40 TDP1 no CPT -10%, IL-1B inflam inh 20, HT1080 IDH1KD tx -6%, HT1080-NT tox 0% and TDP1 cell CPT -18%.
`CCC1(C)N=C(c2ccc3c(c2)OCO3)CC(c2ccccc2O)N1` (stereo unspecified) gave ELG1 DNA repair inconclusive, DT40 TDP1 no CPT 13µM*, IL-1B inflam inh 3, HT1080 IDH1KD tx inconclusive, HT1080-NT tox inconclusive and TDP1 cell CPT 13µM*.
For COc1ccc(NC(=O)CN2C(=O)NC3(CCCc4ccccc43)C2=O)c(OC)c1 (stereo unspecified) the results were ELG1 DNA repair -7%, DT40 TDP1 no CPT inconclusive, IL-1B inflam inh -23, HT1080 IDH1KD tx 3%, HT1080-NT tox -1% and TDP1 cell CPT -26%.
Cc1ccc(NC(=O)c2nc[nH]c2C(=O)N2CCN(C(=O)OC(C)(C)C)CC2)cc1 was read as ELG1 DNA repair inconclusive, DT40 TDP1 no CPT inconclusive, IL-1B inflam inh -16, HT1080 IDH1KD tx 9%, HT1080-NT tox 14% and TDP1 cell CPT inconclusive.
Screening CNCc1ccccc1Sc1cccc2ccccc12 returned ELG1 DNA repair -20%, DT40 TDP1 no CPT 23µM*, IL-1B inflam inh -55*, HT1080 IDH1KD tx -26%, HT1080-NT tox -14% and TDP1 cell CPT 23µM*.
O=C1C(Cl)=C(NCCc2ccccc2)C(=O)c2ccccc21 was read as DT40 TDP1 no CPT 1.5µM*, IL-1B inflam inh inconclusive, HT1080 IDH1KD tx inconclusive, HT1080-NT tox 9.2µM* and TDP1 cell CPT 0.82µM*.
For CCCC(=O)N1CCCC1(C)C(=O)Nc1ccc2cn[nH]c2c1 (stereo unspecified) the results were DT40 TDP1 no CPT -2%, IL-1B inflam inh 12, HT1080 IDH1KD tx 16%, HT1080-NT tox 3% and TDP1 cell CPT -27%.
Screening CC(=O)Nc1ccc(Nc2nc(C)c([N+](=O)[O-])c(Nc3ccc(NC(C)=O)cc3)n2)cc1 returned ELG1 DNA repair inconclusive, DT40 TDP1 no CPT 6.5µM*, IL-1B inflam inh -5, HT1080 IDH1KD tx 0%, HT1080-NT tox 2% and TDP1 cell CPT inconclusive.
For COc1ccc(NC(=O)c2c(C)nn(Cc3ccccc3)c2Cl)cc1S(=O)(=O)N1CCOCC1 the results were ELG1 DNA repair inconclusive, DT40 TDP1 no CPT -27%, IL-1B inflam inh 1, HT1080 IDH1KD tx -9%, HT1080-NT tox -11% and TDP1 cell CPT -30%.
`Cc1ccc(C)c(S(=O)(=O)N2CCCCC2CCNC(=O)C(=O)NCc2ccco2)c1` (stereo unspecified) gave ELG1 DNA repair inconclusive, DT40 TDP1 no CPT 8.2µM*, IL-1B inflam inh -8, HT1080 IDH1KD tx inconclusive, HT1080-NT tox -17% and TDP1 cell CPT 16µM*.
Screening CN(C)c1ccc(C=O)c(F)c1 returned DT40 TDP1 no CPT -3% and TDP1 cell CPT 17%.
COC(=O)[C@@]1(Cc2ccc(F)cc2)[C@H]2c3cc(C(=O)N(C)C)n(CCF)c3C[C@H]2CN1C(=O)c1ccccc1 was read as DT40 TDP1 no CPT inconclusive, IL-1B inflam inh -27, HT1080 IDH1KD tx inconclusive, HT1080-NT tox -30% and TDP1 cell CPT inconclusive.
`CCOC(=O)CSc1nc2cc3c(cc2cc1C)OCO3` gave ELG1 DNA repair 4%, DT40 TDP1 no CPT -16%, IL-1B inflam inh 11, HT1080 IDH1KD tx 8%, HT1080-NT tox 11% and TDP1 cell CPT -15%.
Cc1cc(C)n(-c2nc(SCC(=O)O)c3c4c(sc3n2)COC(C)(C)C4)n1 was read as ELG1 DNA repair 0%, DT40 TDP1 no CPT inconclusive, IL-1B inflam inh 54, HT1080 IDH1KD tx -19%, HT1080-NT tox -2% and TDP1 cell CPT inconclusive.

High-throughput results as filed in PubChem BioAssay.
